Data on five compounds can be found in PubChem BioAssay AID798 (PCMD, 2007).

About 300 (0.14%) of roughly 220,000 compounds were called active. Shown is part of a subset that was picked to be rich in actives. A number with no mark means an inactive call.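 Rule for the calls: active = inhibition of at least 40%; inactive = inhibition below 40%.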

This assay deals with Coagulation factor XI (Homo sapiens) (UniProt P03951). In words: factor XIa enzyme inhibition, large library – biochemical, 1536-well, primary screen (AID 798).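 Note: fluorescence of freed AMC excited at 355 nm; 0% = enzyme without compound and 100% = no enzyme blank.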 The settings on record: purified FXIa, Boc-Glu-Ala-Arg-AMC fluorogenic substrate; at 5 µM; stronger effect = higher value.
Sequence of Coagulation factor XI (Homo sapiens) (P03951 19-387 limits assumed): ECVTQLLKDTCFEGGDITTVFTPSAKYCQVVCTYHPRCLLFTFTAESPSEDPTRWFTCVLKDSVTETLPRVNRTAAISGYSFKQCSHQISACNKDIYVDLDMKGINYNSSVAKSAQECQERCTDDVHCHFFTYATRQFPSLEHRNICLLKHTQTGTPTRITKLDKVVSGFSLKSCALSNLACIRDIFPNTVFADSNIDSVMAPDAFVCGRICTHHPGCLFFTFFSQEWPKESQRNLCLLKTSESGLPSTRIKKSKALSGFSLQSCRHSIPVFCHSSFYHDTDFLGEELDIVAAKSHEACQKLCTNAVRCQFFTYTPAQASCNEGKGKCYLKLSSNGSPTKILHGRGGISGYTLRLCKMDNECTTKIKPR
Sequence of Coagulation factor XI (Homo sapiens) (P03951 388-625 limits assumed): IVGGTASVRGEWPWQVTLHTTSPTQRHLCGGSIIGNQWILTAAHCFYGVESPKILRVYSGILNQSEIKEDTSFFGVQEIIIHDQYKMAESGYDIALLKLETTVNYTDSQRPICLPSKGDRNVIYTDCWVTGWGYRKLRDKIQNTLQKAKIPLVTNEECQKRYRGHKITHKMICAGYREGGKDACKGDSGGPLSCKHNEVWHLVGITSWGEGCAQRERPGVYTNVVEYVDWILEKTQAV
What is called inhibition is the relative decrease from the control value, in per cent. With `NCC(O)c1ccc(O)cc1` (stereo not given), the inhibition was 47.9% (active). `CC(C)c1ccc(-n2c(O)c(/C=N/N3CCOCC3)c(=O)[nH]c2=S)cc1`: the inhibition is -2.81%. Regarding `CSc1ccc(C(=O)C2CCCN(Cc3ccn[nH]3)C2)cc1` (stereo not given), the inhibition is 2.72%.

As for `Cc1ccc(Cn2c(C)c3cnn(CC(=O)N4CCC5(CC4)OCCO5)c(=O)c3c2C)cc1`, the inhibition is -2.43%.

As to `CCCCCn1c(=O)c(C(=O)NCc2ccccn2)c(O)c2ccccc21`, the inhibition was 4.5%.
